Here are results for nine molecules from paper PMC12864922, “TDP-43 directly inhibits mRNA accumulation in neurites through modulation of mRNA stability”.

To fix the notation:
B1: ENSMUSG00000058297.302|Spock2|29:34 (ssRNA)
RNA: GGGAGUUCUACAGUCCGACGAUCGCUUCGAUAUCCGCAUGCUAAUGCCCAGGAAGAGUGAGGGCAGCCCCCACACACGUGGAAGAGGCUGGGCAGCUAGCUACUGGGGACCUUGUGCUGAGGCUUCCAGGACAAAGCCCCAGUCUGGCUCUCCCCCAGCCUCUCAGGGGCACUGGCUGGUCACAUCCACUGAGUAUUGAUCGGUUGGACUUUAGGGAAGAGCCUCCUCCUUCCCAUUCCUUUCUGCCACCCUGGAAUGGCCACCUUAAUCGUCAUCUCCUCGGGGGGAAUACGGAAAUGUCACCUCUUGCGGUCGCACUAGUGUGGAAUUCUCGGGUGUCAAGG
B2: ENSMUSG00000042529.387|Kcnj12 (ssRNA)
RNA: GGGAGUUCUACAGUCCGACGAUCGCUUCGAUAUCCGCAUGCUACUGGUCAGGCUGGAUGCUGGCCACAGACAUGAUCAGUCCGACUUGAGUCCCUGCCCUGCCCUGGUUAUGCAGGCUGUACGACGCAGUGUGCAUCAGUCUGAGGAGUCUGGUGGUAAGUAAGCCUCUGCAGCAGACCCUGUCGGAGGCCAUGGGGGCGUGUGUGUGUGUGUGUGUGUGUGUGUGUGUGUGUGUGUGUGUGUGUGUGUGUGAACAUGUGUGAGGGUGUGGAGGUCCCAGGGUGUGUGUAUGUGAAUGUCAGUCUCUUGCGGUCGCACUAGUGUGGAAUUCUCGGGUGUCAAGG
B3: ENSMUSG00000042529.397|Kcnj12 (ssRNA)
RNA: GGGAGUUCUACAGUCCGACGAUCGCUUCGAUAUCCGCAUGCUACUGGUUAUGCAGGCUGUACGACGCAGUGUGCAUCAGUCUGAGGAGUCUGGUGGUAAGUAAGCCUCUGCAGCAGACCCUGUCGGAGGCCAUGGGGGCGUGUGUGUGUGUGUGUGUGUGUGUGUGUGUGUGUGUGUGUGUGUGUGUGUGUGAACAUGUGUGAGGGUGUGGAGGUCCCAGGGUGUGUGUAUGUGAAUGUCAGUGGCUUGGGUGCUGUGUGGAGAGAGAGAGAGAGAGAGAGAGAGAGAGAGAGAGAGAGAGAGCUCUUGCGGUCGCACUAGUGUGGAAUUCUCGGGUGUCAAGG
B4: ENSMUSG00000042529.386|Kcnj12 (ssRNA)
RNA: GGGAGUUCUACAGUCCGACGAUCGCUUCGAUAUCCGCAUGCUACCUGAACUGGUCAGGCUGGAUGCUGGCCACAGACAUGAUCAGUCCGACUUGAGUCCCUGCCCUGCCCUGGUUAUGCAGGCUGUACGACGCAGUGUGCAUCAGUCUGAGGAGUCUGGUGGUAAGUAAGCCUCUGCAGCAGACCCUGUCGGAGGCCAUGGGGGCGUGUGUGUGUGUGUGUGUGUGUGUGUGUGUGUGUGUGUGUGUGUGUGUGUGUGAACAUGUGUGAGGGUGUGGAGGUCCCAGGGUGUGUGUAUGUGAAUCUCUUGCGGUCGCACUAGUGUGGAAUUCUCGGGUGUCAAGG
B5: ENSMUSG00000042529.388|Kcnj12 (ssRNA)
RNA: GGGAGUUCUACAGUCCGACGAUCGCUUCGAUAUCCGCAUGCUAAGGCUGGAUGCUGGCCACAGACAUGAUCAGUCCGACUUGAGUCCCUGCCCUGCCCUGGUUAUGCAGGCUGUACGACGCAGUGUGCAUCAGUCUGAGGAGUCUGGUGGUAAGUAAGCCUCUGCAGCAGACCCUGUCGGAGGCCAUGGGGGCGUGUGUGUGUGUGUGUGUGUGUGUGUGUGUGUGUGUGUGUGUGUGUGUGUGUGAACAUGUGUGAGGGUGUGGAGGUCCCAGGGUGUGUGUAUGUGAAUGUCAGUGGCUUGCUCUUGCGGUCGCACUAGUGUGGAAUUCUCGGGUGUCAAGG
B6: ENSMUSG00000022095.3|Fam160b2|123:127 (ssRNA)
RNA: GGGAGUUCUACAGUCCGACGAUCGCUUCGAUAUCCGCAUGCUAAAGGAGCUGGCUGCCAUUGCGUUUGUCAAGUUUCCCCCACACGGUCCUUACCUGAACUUCUCUCCACCUCCAGAAGGGCAAGUCUGAGCCAGGAGCAUGACGGGUGGGGGAAGAUUCCUGCCACACAACUUCUGCCCACGGGCAGUCUCCUGCCUGGCCAUGCUGCCACUCUGUCCUCCAUGCCGGGGACUUCAGCUGCAGGACACCUCACCUGUUGACCCCACGAGCUGAGGUUUCAAGGAGGUGCUGGCUCCUAAGGCCUCUUGCGGUCGCACUAGUGUGGAAUUCUCGGGUGUCAAGG
B7: ENSMUSG00000004113.146|Cacna1b|6:10;184:188;241:245;249:253 (ssRNA)
RNA: GGGAGUUCUACAGUCCGACGAUCGCUUCGAUAUCCGCAUGCUACACAUCAUACUAGAGAUGCGCUCAAGGGCCUGCCUUUCACCUACACUGUCACCAUAACAGGGACCAAAUCUGGAGGAUGUCCUUGCUGUUGAUUCUGGUUUUCAGUCACAACACUUUCACUGUUUGUCAUUUCUAUGUAGUUGAUCUAGAAAAAGCAGAAAUCAAAACAGGAAAGGAAAUGUUACACAAACUUUAAAAAAAAAGUCAACAUGUAGGAAGGUCUCCAUUUUGCAUUGUUUCACACACUUCAUACCAAUGUUCUCUUGCGGUCGCACUAGUGUGGAAUUCUCGGGUGUCAAGG
B8: ENSMUSG00000031028.47|Tub (ssRNA)
RNA: GGGAGUUCUACAGUCCGACGAUCGCUUCGAUAUCCGCAUGCUACUGAAGCAGGGGGGACAGCAAAUGGGUAUGACAGGAGAAGAAUAUUUCUGUGCCCCAAGGUCAACACACAUGCCCAGUCCUGGGUCAGUCCCCUGCUGCAGUGGUGUUAUCACACCGGAAAGCCUCUUCACCUGGAGGUACAGAGGGAGAGGAAGCACAAGCCUGGCUGCUGUGGCUCAGCCAUCCACUCAGCCUACGAGUCAGAGACAGUGGGUGUCCCGGGAAGCAGGGGUACAGUGAGUGUGUGUGUAUGUACAGGGCUCUUGCGGUCGCACUAGUGUGGAAUUCUCGGGUGUCAAGG
B9: ENSMUSG00000043670.69|Diras1 (ssRNA)
RNA: GGGAGUUCUACAGUCCGACGAUCGCUUCGAUAUCCGCAUGCUACCAUUCUAUCUGCACCCCACAACCACACACUGGAGGUUUGAUCCCUGUGGAUCUGAAAACAGGGACCUGGCUAAGGAACUGCUCAUCCCAGUCAGGCCCAGAGAGGUUACCUUGCCUCUCCAUCUCUGUCCCUGUGUGCCCAGCCAUGCCCACUGUCCCUGUCCCUCACAUUCUAUCACUGUGACCUCUGGGGAGUGCCCAUUGACCUCAUCUUCCUUCACUAAUAUCUUAUUUCUUUCACCUGAUCCUGUCCUUUCCCCCUCUUGCGGUCGCACUAGUGUGGAAUUCUCGGGUGUCAAGG

Whole data set: some 9,900 sequences, median “r (bound/input frequency ratio)” near 0.7, cut for the highest 2% near 6.5. For the sample, the highest values were picked, then their nearest neighbours and some sequences at random.

In the assay the target is TDP-43 (Homo sapiens, UniProt Q13148 1-414). As to the kind of experiment: RNA Bind-n-Seq with designed 260-mer pool; 25 mM Tris-HCl, 150 mM KCl, 3 mM MgCl2, BSA (printed 500 mg/mL), 20 units/mL SUPERase IN; pH not stated; 500 nM RNA pool, 1 h, 4 C; TDP-43 5, 50, 500 nM; high values mean tight binding. The following applies: protein: recombinant; tags: SBP (GST cleaved off with PreScission; pGEX-GST-SBP). The method, boiled down: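 Binding (R) is the ratio of each oligo's mapped-read-normalized abundance in the bound fraction to its abundance in the input. To obtain it, SBP-tagged recombinant TDP-43 (5, 50 or 500 nM) on streptavidin beads was incubated with 500 nM of an in vitro-transcribed 260-nt 3′ UTR oligo pool for 1 h at 4 °C in 25 mM Tris-HCl, 150 mM KCl, 3 mM MgCl2, BSA and SUPERase IN. The RNA retained after washing was released with biotin, then reverse transcribed, amplified by PCR and sequenced.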
Sequence of TDP-43 (Q13148 whole entry): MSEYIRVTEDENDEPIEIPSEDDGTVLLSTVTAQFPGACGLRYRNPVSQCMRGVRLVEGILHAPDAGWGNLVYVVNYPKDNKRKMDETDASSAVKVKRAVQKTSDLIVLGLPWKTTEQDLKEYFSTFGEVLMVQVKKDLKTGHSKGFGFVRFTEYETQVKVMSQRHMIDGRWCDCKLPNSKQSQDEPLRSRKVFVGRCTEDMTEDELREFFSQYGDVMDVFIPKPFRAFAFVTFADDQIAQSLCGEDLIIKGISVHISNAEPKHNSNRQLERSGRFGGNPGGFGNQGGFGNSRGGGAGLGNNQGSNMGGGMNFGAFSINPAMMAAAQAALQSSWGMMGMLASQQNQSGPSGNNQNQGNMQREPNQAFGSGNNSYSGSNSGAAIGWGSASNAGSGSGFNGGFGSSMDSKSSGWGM
Regarding B1, the binding signal was 0.746 R (bound/input frequency ratio).

For B2, the binding signal is 12.1 R (bound/input frequency ratio).

Consider B3, for which the binding signal is 5.15 R (bound/input frequency ratio).

Consider B4, for which the binding signal was 6.36 R (bound/input frequency ratio).

In the case of B5, the binding signal was 9.68 R (bound/input frequency ratio).

In the case of B6, the binding signal is 0.205 R (bound/input frequency ratio).

For the molecule B7, the binding signal is 0.13 R (bound/input frequency ratio).

For the molecule B8, the binding signal is 2.21 R (bound/input frequency ratio).

As for B9, the binding signal is 2.12 R (bound/input frequency ratio).
